Assay results published in ChEMBL document CHEMBL4513216, “Probing the Open Global Health Chemical Diversity Library for Multistage-Active Starting Points for Next-Generation Antimalarials” (ACS Infect Dis, 2020).
The campaign covered roughly 69,000 compounds. About 8,600 (12%) showed an effect of 50% or more. The entries come from a sample that favours strong results as a whole.

Test system: Plasmodium berghei
Experiment: Screen against P. berghei liver stage (PbLuc), transformed with Luciferase, at 10uM
Type: functional, HepG2
Settings: tested at 10 uM

| Compound | INHIBITION [%] |
| --- | --- |
| CCN1CC(C(=O)NCCn2cccc2)CC1=O (configuration not stated) | 43.9 |
| OCc1c(Cl)ncn1-c1ccc(F)cc1 | 52.8 |
| Cc1noc(C)c1CN1C[C@@H](NS(=O)(=O)N(C)C)[C@H](C(C)C)C1 | 24.3 |
| OCCn1nccc1C1CCN(CCOc2ccc(Cl)cc2)CC1 | 38.8 |
| COc1cccc(CNC(C)c2ccc(-n3ccnc3)cc2)c1OC (configuration not stated) | 35 |
| Cc1ccc2c(c1)SCC(=O)N2CC(=O)N1CCC[C@H]1c1nc(C)no1 | 74 |
| CC1c2ncc(COCC3CCOCC3)n2CCN1C(=O)c1ccco1 (configuration not stated) | 47.2 |
| O=C(Cn1ccc2cc(Br)ccc21)NCc1ccc(C(=O)O)cc1 | 13.5 |
| Cc1csc(CN(C)C(C)C(=O)N2CCc3ccccc3C2)n1 (configuration not stated) | 38 |
| CCC(C)(CC(=O)OC)NCc1noc(C)n1 (configuration not stated) | -31.9 |
| Cc1cc(C)n(CC2CCCN2C(=O)c2cccc(C#N)c2)n1 (configuration not stated) | -3.585 |
| CCn1nc(C)c(CNC(=O)c2nnc3ccc(Cl)cc3n2)c1C | 73.1 |
| COc1cc(OC)cc(C2NC(=O)CN2Cc2ccc(Br)cc2)c1 (configuration not stated) | 45.6 |
| COc1ccc(Cl)cc1CCNC(=O)NCc1ncnn1C | -23.5 |
| Cc1nc(CN2CCc3ncnc(C4CCOC4)c3CC2)cs1 (configuration not stated) | -33 |
| CC(C)CCNC(=O)C1CCCN1C(=O)Nc1cccc(F)c1 (configuration not stated) | -11.4 |
| O=C(Nc1cccc(CNCc2ccsc2)c1)C1CC1 | 21.8 |
| CN(C(=O)c1ccc(-n2ncc(C#N)c2N)cc1)C1CCCC1 | -8.11 |
| CN(C)CC1(O)CCCN(C(=O)Cn2nc3ccccc3n2)CC1 (configuration not stated) | -21.8 |
| O=C(c1cnccn1)N1CCCC(Cc2ccccn2)C1 (configuration not stated) | 31.8 |
| CCCc1cc(N2CCC(NC3CCOCC3)CC2)nc(C)n1 | 22.1 |
| Cc1cc(C)nc(N2CCC(c3nnc(CN(C)C)n3C3CC3)CC2)n1 | -46.8 |
| CC(C)CC(CNC(=O)NCc1cc[nH]n1)N1CCOCC1 (configuration not stated) | 52 |

| Compound | INHIBITION [%] |
| --- | --- |
| Cc1ccc(N(CC(=O)N2CCCCC2)C(=O)C2COCCO2)cc1 (configuration not stated) | 11.6 |
| Cc1c(-c2ccccc2)nc2c(c(C)c(C)n2CCN(C)C)c1N | -19.4 |
| Cc1c[nH]c(CN(C)C(C(=O)O)c2c(F)cccc2OC(C)C)n1 (configuration not stated) | 58.2 |
| CCCc1nc(C(=O)N2CCn3nc(C(=O)OC)cc3C2)cs1 | 9.16 |
| Cc1ccc(C)c(C(C(=O)O)N2CCCN(Cc3ccccn3)CC2)c1 (configuration not stated) | 0.139 |
| O=C(CC1CCCC1)N1CCC2(CC1)[C@H](O)C[C@@H]2O | 33.4 |
| Cc1noc(-c2ccc(N(C)Cc3nccs3)nc2)n1 | 1.79 |
| COc1ccccc1C(=O)Nc1c(F)c(C(=O)NCCC(C)C)nn1C | 57 |
| Cc1nc(-c2ccccc2C)n(CC(=O)NC2CCCC2)n1 | 7.27 |
| CC1CN(C(=O)c2cnn(-c3ccccn3)c2C(C)C)CC(C)(C)O1 (configuration not stated) | 51.5 |
| Cn1ncc(NCc2cc(F)cc(F)c2)c(Cl)c1=O | 8.48 |
| Cc1ccc(C(=O)N2CCC(Oc3ccc(C)c(C)c3)CC2)c(=O)[nH]1 | 69.65 |
| COc1coc(C(=O)Nc2ccncc2)cc1=O | 14.3 |
| Cc1cnc(-c2nc(C3CCN(Cc4ccccc4C)CC3)no2)cn1 | 19.36 |
| NS(=O)(=O)CCNC(=O)C1(c2ccc(Br)cc2)CC1 | -8.19 |
| CNS(=O)(=O)c1ccc(CNC(=O)N(C)CC(C)C)cc1 | 18.3 |
| COCCO[C@H]1CCN(c2cc(OC)ncn2)[C@H]1Cc1ccncc1 | -39.2 |
| COCCO[C@H]1CCN(c2cc(OC)ncn2)[C@H]1Cc1cccnc1 | 82.8 |
| CCCc1csc(-c2ccc(S(C)(=O)=O)cc2)n1 | -39.1 |
| Cc1cccn2c(CC(=O)N3CCC(CCn4cccn4)CC3)cnc12 | 71.3 |
| CCC(C)(CC(=O)OC)NCc1nc(C)no1 (configuration not stated) | -50.8 |
| CC(C)[C@@H]1CN(CCCOc2ccc(F)cc2)C[C@H]1NS(C)(=O)=O | 54.5 |
| COc1cc2cc(C)c(SCCN3CCCC3)nc2cc1OC | 33.2 |

| Compound | INHIBITION [%] |
| --- | --- |
| Cc1cnc2n(c1=O)CC(C(=O)NC1CC1)CS2 (configuration not stated) | -14.6 |
| CCS(=O)(=O)c1ccc(N2CCC(NC(=O)c3cnn(C)c3)CC2)cc1 | 43.4 |
| CC(C)C(=O)NCCc1nc(-c2ccncc2)n[nH]1 | 28.2 |
| CCCc1noc(CCC(=O)N2CCCC2Cn2cc(C)cn2)n1 (configuration not stated) | -13.5 |
| O=C(C1CCCCC1)N1CCC2(CCCN2CC2CC2)CC1 | 50.7 |
| Cc1nc(NC(=O)N(C)Cc2ccoc2)nn1C | -10.9 |
| CCc1ncc(C(=O)N2C[C@@H](C)O[C@@H](C)C2)cn1 | 24.8 |
| CCC(NC(=O)c1c(C(=O)O)cnn1C)c1ccc(C)cc1C (configuration not stated) | 15.9 |
| c1csc(CN2CCCn3nnc(COCC4CC4)c3C2)n1 | 15.8 |
| CN(C)C(=O)C1CCN(C(=O)c2c[nH]c3cc(Cl)ccc23)CC1 | -32.2 |
| CN(CC(=O)N1CCC(OCc2cccnc2)CC1)c1ccccc1 | 5.91 |
| Cc1ccc(C(=O)N2CCCC(c3[nH]ncc3S(C)(=O)=O)C2)s1 (configuration not stated) | 33.7 |
| CNC(=O)[C@H]1C[C@@H]2CN(S(=O)(=O)c3cccc(C)c3)C[C@@H]2N1C | 50.7 |
| Cc1ccc(C(=O)NCCC2CN(C3CCCC3)CCO2)c(C)c1 (configuration not stated) | 66.8 |
| c1ccc2oc(N3CCn4c(nnc4C4CC4)C3)nc2c1 | 68.4 |
| Cc1nc(CN2CCC23CCN(C(=O)c2ccncc2)CC3)cs1 | 12.7 |
| Cc1ccc(-c2noc(C3CCN3C(=O)c3cc[nH]n3)n2)s1 (configuration not stated) | 85 |
| Cc1cc(C)cc(NC(=O)CC2CN(Cc3ccccc3)CCO2)c1 (configuration not stated) | -10.9 |
| CC(C)COCc1cncc2c1CCN(Cc1cnn(C)c1)C2 | 71.8 |
| CCc1nc(CSCc2csc(CS(C)(=O)=O)n2)cs1 | -29.2 |
| Cc1cnccc1CCNC(=O)Nc1cnc(N(C)C)nc1 | 42.3 |
| COc1cc(CNC(=O)Nc2nnc(C(C)C)s2)ccn1 | -69.3 |
| CCC(C)C(=O)N(CC(=O)OC)c1cccc(C)n1 (configuration not stated) | 10.6 |

| Compound | INHIBITION [%] |
| --- | --- |
| O=C(NCCN1CCCC1)C1(c2ccc(Cl)cc2)CCOCC1 | 33.85 |
| CC(C)CCN1CCCC12Cc1ccccc1CNC2=O (configuration not stated) | 14.3 |
| CS(=O)(=O)N1C[C@H]2CCCN(Cc3nccs3)[C@H]2C1 | 33.4 |
| COCCOc1cccc(CNCC2CN(C)CCO2)c1 (configuration not stated) | 7.12 |
| Cn1nc2c(cc1=O)CN(Cc1nc(-c3ccccn3)no1)CC2 | -19.7 |
| CCc1ccc(CN2C[C@@H](C)C3(CCN(CC(=O)N(C)C)C3=O)C2)o1 (some centres not stated) | 21.1 |
| Cc1nn(C)c2c(NCc3ccncc3)nc(C3CC3)nc12 | -6.91 |
| NC(=O)c1ccc(N2CCCCC2)c(NC(=O)c2cc(F)ccc2F)c1 | 93.1 |
| Cc1ccc(-c2noc(C(C)(C)NS(C)(=O)=O)n2)cc1F | 15.4 |
| CCCNC(c1cccnc1)c1ccc(F)cc1F (configuration not stated) | 12.9 |
| Cc1nn(CC(C)C)c(C)c1CC(=O)N1CCCC(CNS(C)(=O)=O)C1 (configuration not stated) | 24.1 |
| CCc1nc(C)c(C(=O)NCCN2CCCC2)s1 | -19.9 |
| CC(C)CC(=O)N1CC(=O)c2sc(Nc3ccc(F)cc3)nc2C1 | 51.5 |
| CCc1nnc2n1CCN(C(=O)c1csc(-c3cnn(C)c3)n1)C2 | 29.7 |
| Cc1nnc(NCC2(c3ccc(Cl)cc3Cl)CCOCC2)c(C#N)c1C | 52.9 |
| COCCCSc1ccc(NCc2scnc2C)cc1 | 95.4 |
| CN1CC(=O)N(c2ccsc2)CC12CCN(S(=O)(=O)c1ccccc1)C2 (configuration not stated) | -41.4 |
| O=C(CC[C@@H]1CCCN2CCCC[C@H]12)NCCc1cc(O)ncn1 | 26.8 |
| c1cc(CN2CCO[C@H]3[C@H](OCCN4CCCC4)CC[C@@H]32)ccn1 | 38.2 |
| Cc1ncsc1CCN(C)C(=O)CN1C(=O)OC[C@@H]1c1ccccc1 | 66.5 |
| CN1CC(=O)N(c2cnn(C)c2)CC12CCN(CC1CC1)C2 (configuration not stated) | 30.3 |
| O=C1NCCN1C1CCN(CC(O)c2ccccc2F)CC1 (configuration not stated) | 0.45 |
| CCc1cc(NC2CCS(=O)(=O)C2)nc(N2CCCCC2)n1 (configuration not stated) | 52.6 |

| Compound | INHIBITION [%] |
| --- | --- |
| Cc1cccc(C)c1OCC(=O)N1CCOCC1c1ncon1 (configuration not stated) | -53.2 |
| Cn1cc(CC2CCN(C(=O)NCc3cn4ccsc4n3)C2)cn1 (configuration not stated) | 19.7 |
| COCCNS(=O)(=O)c1c(C)sc2ccccc12 | -35 |
| Cc1nnc(CN2CCC3(CCC(=O)N(C4CCC(O)CC4)C3)CC2)o1 (configuration not stated) | 26 |
| CC(C)Oc1ccc(CNC(=O)NCc2ccncc2)cc1F | 29.5 |
| COCCN(CCOC)Cc1nc2c(cnn2C)c(=O)[nH]1 | 27.8 |
| CCn1nnc2c1CCN(S(C)(=O)=O)C2COCc1ccccc1 (configuration not stated) | -3.51 |
| Cc1cc(-c2cnn(CCNC(=O)CCn3cccn3)c2C2CC2)on1 | -1.85 |
| CN1CCN(Cc2cccnc2)C(=O)C12CCN(C1CCOC1)CC2 (configuration not stated) | 40.3 |
| Cc1nn(C)c(C)c1C1CCCN1CC(=O)NC(C1CC1)C1CC1 (configuration not stated) | 25.7 |
| CN(C)CCCn1cnc2cc(NC(=O)c3n[nH]c4c3CCC4)ccc21 | 10.1 |
| CCN(CC1CCCO1)C(=O)Nc1ccc(OC)c(C)c1 (configuration not stated) | -79.7 |
| Cn1cc(C(=O)N2CC[C@@H]3[C@@H]2CCN3Cc2cccc(C#N)c2)cn1 | 41.6 |
| Fc1ccc(Nc2ccc(C3CCN(Cc4ncc[nH]4)CC3)nc2)nc1 | 56.9 |
| Cc1ccc(N2CCCC(NCC3=Cc4ccccc4OC3)C2)nn1 (configuration not stated) | -4.94 |
| Cc1cc(C(=O)NC2CCc3c(ccc(=O)n3CC3CC3)C2)no1 (configuration not stated) | 36.5 |
| Nc1ncc(-c2csc(NC(=O)C[C@H]3COCCN3)n2)cn1 | -7.79 |
| COc1ccc(CNC(=O)NCCCNS(C)(=O)=O)cc1OC | 33.8 |
| COCCNCC1(O)CCCN(Cc2ccc(F)c(F)c2)C1=O (configuration not stated) | 6.65 |
| COCCNC(=O)CN1CC=C(n2c(C)nc(=O)c3ccccc32)CC1 | 6.33 |
